Results as given in ChEMBL document CHEMBL3988442, “University of Dundee, Small-Polar-MMV Screening Library” (2021).
For some assays here: Results with a measured potency or affinity are listed apart.

Key:
Parameters in all cases: scale not given: direction of the effect not stated beside the values
[1] = molecular target: Protein translocase subunit SecA (Escherichia coli (strain K12)) (UniProt P10408); assay: Assay to Identify E. coli SecA ATPase Inhibitors; type: functional; conditions: 30 µM
Chain of Protein translocase subunit SecA (Escherichia coli (strain K12)) (P10408 whole entry): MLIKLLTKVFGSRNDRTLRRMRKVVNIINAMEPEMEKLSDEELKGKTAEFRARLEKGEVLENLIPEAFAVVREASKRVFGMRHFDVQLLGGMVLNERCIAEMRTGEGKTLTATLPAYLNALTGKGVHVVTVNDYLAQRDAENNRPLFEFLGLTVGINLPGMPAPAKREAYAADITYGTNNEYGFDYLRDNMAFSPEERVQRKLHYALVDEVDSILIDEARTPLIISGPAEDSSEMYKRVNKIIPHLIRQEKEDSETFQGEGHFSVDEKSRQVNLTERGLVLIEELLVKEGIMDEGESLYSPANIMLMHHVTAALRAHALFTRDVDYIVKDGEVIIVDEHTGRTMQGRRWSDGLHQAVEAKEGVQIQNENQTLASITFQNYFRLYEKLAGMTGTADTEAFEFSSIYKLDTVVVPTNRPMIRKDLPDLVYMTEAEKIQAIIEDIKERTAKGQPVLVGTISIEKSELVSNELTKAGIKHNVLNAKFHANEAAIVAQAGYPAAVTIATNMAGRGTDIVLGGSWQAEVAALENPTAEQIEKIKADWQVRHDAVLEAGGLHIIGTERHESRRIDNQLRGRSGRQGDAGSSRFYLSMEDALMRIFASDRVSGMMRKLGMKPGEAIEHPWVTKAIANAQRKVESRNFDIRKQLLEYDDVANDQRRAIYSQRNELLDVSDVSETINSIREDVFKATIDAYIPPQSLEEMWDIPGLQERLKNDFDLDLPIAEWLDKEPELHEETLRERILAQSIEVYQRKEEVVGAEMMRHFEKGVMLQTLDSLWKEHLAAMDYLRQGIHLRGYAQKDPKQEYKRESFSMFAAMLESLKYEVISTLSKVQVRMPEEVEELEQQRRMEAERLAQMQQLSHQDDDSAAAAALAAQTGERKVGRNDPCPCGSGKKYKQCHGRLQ

[2] = molecular target: T1, Ubiquitin-activating enzyme e1, putative (Leishmania donovani (strain BPK282A1)) (UniProt E9BSI1); assay: Leishmania donovani Ubiquitin Activating Enzyme (LdE1); type: functional; conditions: 30 µM
T1 sequence (whole entry): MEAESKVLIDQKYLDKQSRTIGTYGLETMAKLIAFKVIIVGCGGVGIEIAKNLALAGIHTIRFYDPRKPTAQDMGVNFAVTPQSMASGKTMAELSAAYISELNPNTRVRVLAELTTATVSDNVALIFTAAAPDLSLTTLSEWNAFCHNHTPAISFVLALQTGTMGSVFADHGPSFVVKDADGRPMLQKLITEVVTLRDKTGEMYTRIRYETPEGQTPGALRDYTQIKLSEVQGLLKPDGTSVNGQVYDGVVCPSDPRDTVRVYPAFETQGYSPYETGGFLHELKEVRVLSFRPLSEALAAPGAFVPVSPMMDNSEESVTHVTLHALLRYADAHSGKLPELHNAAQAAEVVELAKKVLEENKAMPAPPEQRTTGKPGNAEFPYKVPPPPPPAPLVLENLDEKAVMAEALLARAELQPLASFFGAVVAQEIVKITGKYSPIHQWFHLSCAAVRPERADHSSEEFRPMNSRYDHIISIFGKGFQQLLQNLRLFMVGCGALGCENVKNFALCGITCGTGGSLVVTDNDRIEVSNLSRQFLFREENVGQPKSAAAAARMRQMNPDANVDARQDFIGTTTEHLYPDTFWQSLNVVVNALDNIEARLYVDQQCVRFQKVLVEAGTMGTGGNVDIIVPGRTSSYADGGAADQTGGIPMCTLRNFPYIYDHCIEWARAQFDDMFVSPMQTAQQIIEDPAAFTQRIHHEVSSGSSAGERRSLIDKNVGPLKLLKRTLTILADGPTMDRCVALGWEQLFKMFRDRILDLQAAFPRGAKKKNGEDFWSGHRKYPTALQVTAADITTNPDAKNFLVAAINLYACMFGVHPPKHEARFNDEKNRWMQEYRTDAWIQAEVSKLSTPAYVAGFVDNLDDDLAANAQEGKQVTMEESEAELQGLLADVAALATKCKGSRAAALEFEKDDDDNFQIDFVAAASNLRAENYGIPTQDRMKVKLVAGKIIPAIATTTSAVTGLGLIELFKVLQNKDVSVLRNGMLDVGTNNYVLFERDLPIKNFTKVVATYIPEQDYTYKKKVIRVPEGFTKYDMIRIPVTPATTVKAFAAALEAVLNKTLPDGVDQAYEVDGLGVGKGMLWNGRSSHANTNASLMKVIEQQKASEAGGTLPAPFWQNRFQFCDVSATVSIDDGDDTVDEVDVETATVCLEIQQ

[3] = molecular target: AMP-activated protein kinase, AMPK (Homo sapiens) (UniProt P54646+O43741+P54619+Q9UGJ0+Q9Y478+Q13131+Q9UGI9); assay: AMP-dependent Kinase enzyme assay. An in vitro enzyme assay that detects ADP turnover that is directly proportional to AMPK activity. This uses naive AMPK that is activated during the assay with MK-8722; type: functional; conditions: 30 µM
[4] = molecular target: Sialic acid-binding Ig-like lectin 9 (Homo sapiens) (UniProt Q9Y336); assay: Hs-Siglec9 ALPHAscreen SOP 20170721; conditions: 10 µM
Chain of Sialic acid-binding Ig-like lectin 9 (Homo sapiens) (Q9Y336 whole entry): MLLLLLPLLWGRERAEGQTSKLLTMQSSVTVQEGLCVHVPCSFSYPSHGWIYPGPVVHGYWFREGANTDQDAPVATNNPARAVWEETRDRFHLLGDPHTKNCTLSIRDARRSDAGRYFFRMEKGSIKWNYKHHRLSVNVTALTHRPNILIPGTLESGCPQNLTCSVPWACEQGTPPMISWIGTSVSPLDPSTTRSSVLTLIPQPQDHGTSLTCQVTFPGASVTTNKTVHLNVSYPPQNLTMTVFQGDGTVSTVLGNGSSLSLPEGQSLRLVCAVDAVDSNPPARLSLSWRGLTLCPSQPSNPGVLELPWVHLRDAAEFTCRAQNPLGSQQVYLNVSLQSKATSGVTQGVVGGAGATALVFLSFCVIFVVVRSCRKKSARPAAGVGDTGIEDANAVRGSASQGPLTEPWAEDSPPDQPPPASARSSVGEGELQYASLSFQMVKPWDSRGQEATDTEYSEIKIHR

Trypanosoma cruzi = assay: Trypanosoma cruzi phosphomannomutase and mannose-1-phosphate guanylyltransferase assay; type: functional; conditions: 10 µM
[5] = molecular target: T2, Arginase-2, mitochondrial (Homo sapiens) (UniProt P78540); assay: in vitro enzyme assay to detect the production of urea directly proportional to the activity of Arginase II; type: functional; conditions: 33.3 µM; also: in the data most compounds retested in dose-response had high values
T2 sequence (whole entry): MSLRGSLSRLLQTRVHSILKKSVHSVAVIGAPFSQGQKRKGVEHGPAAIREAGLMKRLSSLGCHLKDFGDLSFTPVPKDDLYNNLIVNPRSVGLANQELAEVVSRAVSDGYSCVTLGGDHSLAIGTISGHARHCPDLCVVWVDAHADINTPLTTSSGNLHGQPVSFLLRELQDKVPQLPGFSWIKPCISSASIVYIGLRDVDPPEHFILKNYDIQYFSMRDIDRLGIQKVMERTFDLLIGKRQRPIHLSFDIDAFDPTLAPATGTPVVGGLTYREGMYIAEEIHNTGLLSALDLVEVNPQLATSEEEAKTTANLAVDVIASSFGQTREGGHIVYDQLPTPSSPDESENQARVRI

[6] = molecular target: T3, Proteasome subunit beta (Trypanosoma cruzi) (UniProt O96673); assay: Trypanosoma cruzi proteasome chymotrypsin-like activity (TcProtChymo) assay.; also: in the data most compounds retested in dose-response had high values; type: functional; conditions: 9.37 µM
T3 sequence (whole entry): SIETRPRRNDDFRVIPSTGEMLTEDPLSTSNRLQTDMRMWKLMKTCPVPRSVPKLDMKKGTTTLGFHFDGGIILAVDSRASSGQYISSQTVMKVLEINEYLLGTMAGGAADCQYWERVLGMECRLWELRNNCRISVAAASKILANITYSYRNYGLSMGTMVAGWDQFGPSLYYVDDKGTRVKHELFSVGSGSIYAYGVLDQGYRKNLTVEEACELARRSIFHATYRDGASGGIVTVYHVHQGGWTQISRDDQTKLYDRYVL

Homo sapiens = organism: Homo sapiens; assay: To identify inhibition of the IFN signalling (Jak-Stat) pathway via expression of an eGFP reporter gene under the control of an IFN-stimulated response element (ISRE) containing MxA promoter.; type: functional; conditions: 30 µM
[7] = molecular target: T4, Tyrosyl-tRNA synthetase, putative (Trypanosoma cruzi (strain CL Brener)) (UniProt Q4DSP6); assay: Trypanosoma cruzi tyrosyl tRNA synthetase (TcYRS) _High Tyrosine SOP; type: functional; conditions: 30 µM; also: in the data most compounds retested in dose-response had high values
T4 sequence (whole entry): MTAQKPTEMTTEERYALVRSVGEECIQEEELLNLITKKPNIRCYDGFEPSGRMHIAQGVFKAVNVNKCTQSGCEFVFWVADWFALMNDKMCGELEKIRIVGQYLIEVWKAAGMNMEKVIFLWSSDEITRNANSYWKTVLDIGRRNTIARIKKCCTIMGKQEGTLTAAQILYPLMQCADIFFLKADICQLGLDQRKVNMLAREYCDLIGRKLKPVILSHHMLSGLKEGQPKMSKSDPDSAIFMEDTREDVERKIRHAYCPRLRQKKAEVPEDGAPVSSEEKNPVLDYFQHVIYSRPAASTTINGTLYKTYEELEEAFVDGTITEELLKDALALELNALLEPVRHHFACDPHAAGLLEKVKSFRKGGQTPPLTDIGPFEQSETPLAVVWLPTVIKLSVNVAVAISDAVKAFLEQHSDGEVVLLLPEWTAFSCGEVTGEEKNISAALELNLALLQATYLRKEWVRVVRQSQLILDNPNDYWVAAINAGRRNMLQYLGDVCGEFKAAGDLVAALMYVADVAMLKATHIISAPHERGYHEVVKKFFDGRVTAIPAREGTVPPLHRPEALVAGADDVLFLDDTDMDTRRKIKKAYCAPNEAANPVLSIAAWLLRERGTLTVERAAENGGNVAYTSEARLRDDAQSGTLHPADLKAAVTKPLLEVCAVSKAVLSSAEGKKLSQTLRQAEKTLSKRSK

[8] = molecular target: T4, Tyrosyl-tRNA synthetase, putative (Trypanosoma cruzi (strain CL Brener)); assay: Trypanosoma cruzi tyrosyl tRNA synthetase (TcYRS) SOP; type: functional; conditions: 30 µM
[9] = molecular target: Chromo domain-containing protein 1 (Saccharomyces cerevisiae (strain ATCC 204508 / S288c) (Baker's yeast)) (UniProt P32657); assay: ScCHD-1 Enzyme Inhibition Assay; type: functional; conditions: 30 µM; also: in the data most compounds retested in dose-response had high values
Chain of Chromo domain-containing protein 1 (Saccharomyces cerevisiae (strain ATCC 204508 / S288c) (Baker's yeast)) (P32657 whole entry, the tested form may be a part): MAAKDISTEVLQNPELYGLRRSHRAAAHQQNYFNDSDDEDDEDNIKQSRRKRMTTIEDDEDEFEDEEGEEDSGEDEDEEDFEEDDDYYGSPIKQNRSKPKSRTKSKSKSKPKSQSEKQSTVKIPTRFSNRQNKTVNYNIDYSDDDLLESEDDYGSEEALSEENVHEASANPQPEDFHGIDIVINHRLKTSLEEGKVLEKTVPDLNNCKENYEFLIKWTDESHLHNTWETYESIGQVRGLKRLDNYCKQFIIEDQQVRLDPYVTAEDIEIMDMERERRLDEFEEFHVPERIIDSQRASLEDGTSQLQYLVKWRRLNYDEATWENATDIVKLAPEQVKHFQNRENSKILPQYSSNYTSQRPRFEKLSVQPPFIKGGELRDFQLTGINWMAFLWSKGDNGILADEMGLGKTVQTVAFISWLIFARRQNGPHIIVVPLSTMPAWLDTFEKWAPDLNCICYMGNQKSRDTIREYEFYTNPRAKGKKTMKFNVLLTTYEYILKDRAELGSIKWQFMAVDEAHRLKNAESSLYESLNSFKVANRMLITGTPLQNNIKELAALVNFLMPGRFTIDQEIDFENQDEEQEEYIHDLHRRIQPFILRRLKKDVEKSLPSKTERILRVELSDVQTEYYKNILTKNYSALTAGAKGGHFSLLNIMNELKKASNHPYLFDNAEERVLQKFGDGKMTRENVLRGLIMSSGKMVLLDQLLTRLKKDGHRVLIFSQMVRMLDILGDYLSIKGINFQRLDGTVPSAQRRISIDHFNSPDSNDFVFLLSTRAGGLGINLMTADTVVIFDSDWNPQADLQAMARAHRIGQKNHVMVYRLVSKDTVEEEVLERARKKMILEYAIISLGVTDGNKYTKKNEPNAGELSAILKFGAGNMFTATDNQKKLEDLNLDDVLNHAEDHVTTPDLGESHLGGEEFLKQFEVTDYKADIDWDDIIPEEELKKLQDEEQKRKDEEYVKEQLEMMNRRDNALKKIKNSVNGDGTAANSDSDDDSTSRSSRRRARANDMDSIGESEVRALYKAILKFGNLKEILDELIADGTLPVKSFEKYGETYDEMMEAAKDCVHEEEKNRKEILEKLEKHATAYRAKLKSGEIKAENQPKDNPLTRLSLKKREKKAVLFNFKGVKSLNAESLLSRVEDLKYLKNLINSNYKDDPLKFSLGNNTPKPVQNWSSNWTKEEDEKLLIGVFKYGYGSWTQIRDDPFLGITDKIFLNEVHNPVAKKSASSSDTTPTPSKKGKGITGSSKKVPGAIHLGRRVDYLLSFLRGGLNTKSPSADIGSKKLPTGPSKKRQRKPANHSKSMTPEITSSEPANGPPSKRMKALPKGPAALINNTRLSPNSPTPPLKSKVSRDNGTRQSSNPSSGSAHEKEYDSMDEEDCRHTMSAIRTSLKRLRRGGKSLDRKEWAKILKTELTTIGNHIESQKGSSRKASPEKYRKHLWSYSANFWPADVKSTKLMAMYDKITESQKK

Row | SMILES | Percent Effect [1] | Percent Effect [2] | Percent Effect [3] | Percent Effect [4] | Percent Effect (Trypanosoma cruzi) | Percent Effect [5] | Percent Effect [6] | Percent Effect (Homo sapiens) | Percent Effect [7] | Percent Effect [8] | Percent Effect [9]
1 | COCC1COCCC12CCN(C(=O)CCOc1ccccc1)CC2 (configuration not stated) | -3.35% | 2.7% | 0.684% | -3.94% | 8.2% | -2.5% | 6% | -0.428% | 8.91% | 6.1% | 1.14%
2 | CC(C)NC(=O)N1CCN(C(=O)N(C)C)CC2(CC(=O)N(C)C2)C1 (configuration not stated) | -3.05% | 13.5% | -4.22% | 1.04% | 1.56% | 6.25% | 18.5% | 7.62% | 8.91% | 13.4% | -7.18%
3 | COc1cccc2c1OCC(C(=O)N(C)CCCc1cnn(C)c1)C2 (configuration not stated) | -3.02% | 0% | -14.1% | -2.21% | -6.27% | 3.64% | 4.79% | 12.6% | 0% | 7.5% | -4.59%
4 | CC(=O)N1CCC(C(=O)NCCN2CCCCC2)CC1 | -1.49% | 9.72% | -3.56% | -2.74% | 0.875% | 1.77% | 17.5% | -6.46% | 4.21% | 5.13% | -2.32%
5 | Cc1nc(O)c2nnn(C[C@H]3CCCN3C(=O)c3cccc(F)c3)c2n1 | -3.34% | -1.35% | 8.18% | 1.91% | -3.36% | -3.48% | -0.936% | 9.46% | 2.15% | 1.3% | 7.79%
6 | Cc1noc(C)c1CCC(=O)N1CCCN(Cc2cscn2)CC1 | -1.71% | 13.2% | -5.71% | -4.5% | -3.76% | 6.9% | 21.1% | 23% | 8.33% | 17.1% | -10.5%
7 | Cc1cnn(CC2CCCN2Cc2nnc(Cc3ccccc3)o2)c1 (configuration not stated) | -4.98% | 10.8% | -8.22% | -3.85% | -9.15% | 6.81% | 3.96% | 19.9% | 4.43% | 3.7% | -4.25%
8 | CC(C)Cc1noc(CN(C)C(=O)C2COc3ccccc3C2)n1 (configuration not stated) | -3.93% | 5.2% | -1.17% | 6.48% | -0.0983% | -27.6% | 14.3% | -9.36% | -1.07% | 13.6% | 0.431%
9 | Cc1nc(-c2ccsc2)ccc1C(=O)NCCC1CCCO1 (configuration not stated) | -8.67% | 0% | -8.2% | 10% | 9.77% | -1.92% | 3.51% | -2.44% | 4.41% | 9.76% | -10.2%
10 | CN(C)c1cncc(C2CCN(C(=O)CO)CC2)n1 | -3.4% | 6.76% | 7.38% | 5.95% | 0.198% | 2.55% | 10.8% | 22% | 4.3% | 9.09% | -10.6%
11 | COc1cc(C(C)=O)ccc1OCC(=O)N(C)Cc1cnn(C)c1 | -4.48% | 21.1% | -7.57% | 7.64% | 4.76% | 1.44% | 6.18% | 6.99% | 6.4% | 25.9% | -10.6%
12 | O=C(CCN1C(=O)CCC1=O)Nc1cnn(-c2ccccc2Cl)c1 | -6.27% | 10.8% | 6.39% | 1.29% | -7.52% | -0.185% | 5.92% | 20.3% | 4.95% | 6.1% | 4.56%
13 | CCc1nnc2n1CCN(C(=O)c1cc3ccc(F)cc3nc1C)C2 | -5.47% | 15.6% | 4.64% | 3.18% | 1.12% | -3.92% | 6.59% | -1.03% | 11.7% | 21.9% | -6.09%
14 | Cc1cccc(CCC(=O)N2CCOCC2c2c(C)n[nH]c2C)c1 (configuration not stated) | -3.35% | -5.48% | -2.62% | 6.45% | -3.33% | -2.73% | -2.84% | 9.04% | -3.23% | -7.5% | -2.99%
15 | O=C(CCc1ccccc1)N1CCn2cc(Cn3cncn3)nc2C1 | -2.68% | 0% | 5.15% | 7.21% | -3.45% | -3.23% | 14.6% | 22.4% | 1.06% | -1.28% | 1.43%
16 | Cc1noc(C)c1CN1CCN(C(=O)Cn2cncn2)CC1 | -5.62% | 5.41% | -0.877% | 5% | 2.83% | 3.72% | -5.24% | -2.96% | 2.15% | 11.1% | -4.36%
17 | Cc1cccc(NC2CCN(C(=O)Nc3cc(F)cc(F)c3)CC2)n1 | -9.91% | 7.59% | -1.53% | 14.7% | 12.4% | -4.18% | 4.34% | 27.7% | -0.493% | 13.9% | -7.84%
18 | CN(CCN1CCOCC1)C(=O)CCc1cccc(Cl)c1 | -0.257% | 13.2% | -2.72% | -7.75% | -4.58% | -9.47% | 12.2% | 17.3% | 1.06% | 7.79% | -4.62%
19 | O=C(Nc1cc(C(F)(F)F)c[nH]c1=O)c1ccco1 | -2.24% | -2.63% | 19.1% | 5.92% | 0.28% | -15.5% | 10.9% | -15.5% | 6.4% | 6.17% | 0.552%
20 | CCC(O)CN1CCN(C(=O)c2cccn2Cc2ccccc2)CC1 (configuration not stated) | -7.42% | 10.1% | -1.72% | 3.91% | -5.95% | -0.38% | -3.69% | 20.8% | 0.493% | 11.4% | -3.89%
21 | CC(C(=O)N1CCCN(c2ncccc2C#N)CC1)n1cccn1 (configuration not stated) | -3.42% | 10.5% | 0.522% | -3.82% | -6.63% | 4.68% | 4.32% | 3.06% | 5.42% | 11.1% | -6.77%
22 | CCCC(C)C(=O)NCc1cn2cc(Br)ccc2n1 (configuration not stated) | -3.66% | -44.7% | 5.33% | 4.19% | -0.876% | -2.37% | 9.68% | 4.86% | 9.57% | 15.6% | -2.1%
